Several values for one entry are separate records, joined by “and”; a condition that tells them apart may be missing. Identical values can stand only once. Results filed as inconclusive are left out. Entries that show only a call come without a potency. Some compounds were tested as several samples or in several runs, with calls that do not always agree. Activity calls are given as the source filed them. The call rests on the fitted dose curve; in most records, active means well fitted inhibition curve with a large enough effect; inconclusive means small, poorly fitted or top-dose-only effect; inactive means no such curve, though single readings can be large or run the other way.
Target: M-phase phosphoprotein 8 (Homo sapiens) (UniProt Q99549)
Sequence (Q99549 whole entry, looked up): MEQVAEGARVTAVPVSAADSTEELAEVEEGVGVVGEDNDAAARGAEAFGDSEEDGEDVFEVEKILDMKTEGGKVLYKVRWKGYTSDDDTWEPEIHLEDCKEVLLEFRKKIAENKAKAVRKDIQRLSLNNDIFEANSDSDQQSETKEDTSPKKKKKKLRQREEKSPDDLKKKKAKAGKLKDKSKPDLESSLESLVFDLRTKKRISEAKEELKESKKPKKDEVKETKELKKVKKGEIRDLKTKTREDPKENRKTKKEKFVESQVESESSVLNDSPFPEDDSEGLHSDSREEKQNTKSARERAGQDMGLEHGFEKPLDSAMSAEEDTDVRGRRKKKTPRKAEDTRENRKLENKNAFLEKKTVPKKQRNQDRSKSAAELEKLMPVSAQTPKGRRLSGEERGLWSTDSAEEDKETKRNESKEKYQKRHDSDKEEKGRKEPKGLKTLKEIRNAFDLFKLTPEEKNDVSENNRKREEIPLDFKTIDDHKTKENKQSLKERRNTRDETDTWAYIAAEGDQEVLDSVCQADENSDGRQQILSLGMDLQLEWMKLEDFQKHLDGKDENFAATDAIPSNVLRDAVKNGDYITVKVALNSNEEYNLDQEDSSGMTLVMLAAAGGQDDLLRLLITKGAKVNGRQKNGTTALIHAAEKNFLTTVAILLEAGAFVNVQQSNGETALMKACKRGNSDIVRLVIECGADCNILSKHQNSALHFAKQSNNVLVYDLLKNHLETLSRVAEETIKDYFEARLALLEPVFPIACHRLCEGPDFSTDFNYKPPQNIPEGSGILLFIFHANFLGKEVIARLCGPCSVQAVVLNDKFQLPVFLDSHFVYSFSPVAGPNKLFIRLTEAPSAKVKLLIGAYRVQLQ
Assay: qHTS Validation Assay for Inhibitors for MPP8 Chromodomain Interactions with Methylated Histone Tails (AID 488949); further: nearly all actives have a fitted effect of over 55% in size
Details: AlphaScreen MPP8 binding to H3K9me3 peptide; series mostly up to 57.1 µM
Procedure, shortened: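 AlphaScreen read-out: streptavidin donor and nickel chelate acceptor beads (final 10 ug/mL), 30 min in the dark at RT. Complex of 50 nM MPP8 and 50 nM b-H3(1-18)K9me3 peptide had been exposed to compounds for 30 min beforehand.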
Potency means the concentration at half of the fitted maximal effect.

| SMILES | Potency |
| --- | --- |
| Nc1nc(SCc2ccc([N+](=O)[O-])cc2)c2ncn([C@@H]3O[C@H](CO)[C@@H](O)[C@H]3O)c2n1 | inactive |
| CC(C)NCC(O)COc1cccc2ccccc12 (stereo not given) | inactive |
| CCCCCCCCc1ccc(-c2ccc(C(=O)O)cc2)cc1 | inactive |
| Fc1cccc(/C=N/N=C/c2cccc(F)c2)c1 | inactive |
| C#CCN1C(C)=C(C(=O)OC)C(c2cccc([N+](=O)[O-])c2)C(C(=O)OCC)=C1C (stereo not given) | inactive |
| NC(=O)C1=CN(C2OC(COP(=O)(O)OP(=O)(O)OC[C@H]3O[C@@H](n4cnc5c(N)ncnc54)[C@H](OP(=O)(O)O)[C@@H]3O)C(O)C2O)C=CC1 (stereo not given in full) | inactive |
| Cc1nc2sccn2c(=O)c1CCN1CCC(=C(c2ccccc2)c2ccc(F)cc2)CC1 | inactive |
| NO | inactive |
| COc1ccccc1N1CCN(CCN(C(=O)c2ccc(I)cc2)c2ccccn2)CC1 | inactive |
| O=C(O)CCCC[C@@H]1CCSS1 | inactive |
| NC(=O)C(=O)O | inactive |
| O=c1[nH]c2cc([N+](=O)[O-])c([N+](=O)[O-])cc2[nH]c1=O | inactive |
| N=C(N)SCCc1ccc(CCSC(=N)N)cc1 | inactive |
| NCC1OC(O[C@H]2[C@H](O)[C@@H](OC3C(O)C(N)CC(N)C3OC3OC(CO)C(O)C(O)C3N)O[C@@H]2CO)C(N)C(O)C1O (stereo not given in full) | inactive |
| CC(=O)N[C@H](C(=O)O)C(C)(C)SN=O | inactive |
| CN1C2CCC1CC(OC(=O)C(O)c1ccccc1)C2 (stereo not given) | inactive |
| CNc1ncnc2c1ncn2[C@@H]1O[C@H](CO)[C@@H](O)[C@H]1O | inactive |
| CC[C@@H](C)[C@H]1O[C@]2(CC[C@H]1C)C[C@@H]1C[C@@H](CC=C(C)[C@@H](O[C@H]3C[C@H](OC)[C@@H](O[C@H]4C[C@H](OC)[C@@H](O)[C@H](C)O4)[C@H](C)O3)[C@@H](C)C=CC=C3CO[C@@H]4[C@H](O)C(C)=C[C@@H](C(=O)O1)[C@]34O)O2 | inactive |
| NC[C@@H]1O[C@H](C23CC4CC(CC(C4)C2)C3)Cc2c1ccc(O)c2O | 20 µM (active) and inactive |
| N#C/C(=C\c1c[nH]c2ccccc12)C(=O)c1ccc(O)c(O)c1 | 3.98 µM (active) and 8.44 µM (active) |

Reference: PubChem BioAssay (NCATS)
